{
  "source": "PubChem BioAssay (Tox21)",
  "note": "Records with an inconclusive call do not appear. Activity calls are given as the source filed them. Calls follow the shape of the dose curve; as a rule, active = well fitted cell-killing curve with a large enough effect in the repeat runs; inconclusive = weak or mixed curves, or effect the other way; inactive = flat fitted curve, though single readings scatter.",
  "data": [
    {"assay": "cAMP Responsive Elements (CRE) small molecule antagonists, cell-based qHTS assay: qHTS cell viability counter screen (AID 2060913); also: nearly all actives have a fitted effect of over 40% in size; also: potency is read from the fitted curve at half-maximal effect; as to viability change, negative = cytotoxic: % is scaled to controls: 0 for no effect and ±100 for the full control effect", "settings": "CRE-bla HEK293T viability, CellTiter-Glo luminescence, 5 h; series mostly up to 92.4 µM; viability change, negative = cytotoxic: at the top concentration", "summary_of_the_method": "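Cytotoxicity read in the same wells as the CRE-bla HEK293T antagonist assay: after 3 h compound with 0.25 uM NKH477 final and 2 h beta-lactamase substrate, CellTiter-Glo luminescence measured.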", "values": [
      {"compound": "CC(C)(C)C1CCCCC1O", "note": "(stereo not given)", "viability change, negative = cytotoxic": "-9.88% (inactive)"},
      {"compound": "CC1=C(/C=C/C(C)=C/C=C/C(C)=C/C(=O)O)C(C)(C)CCC1", "Potency": "inactive"},
      {"compound": "CCOC(=O)COC(=O)c1cc(Oc2ccc(C(F)(F)F)cc2Cl)ccc1[N+](=O)[O-]", "viability change, negative = cytotoxic": "-10.5% (inactive)"},
      {"compound": "Cc1ccc(S(=O)(=O)O)cc1C", "Potency": "inactive"},
      {"compound": "CC1=NN(c2cc(Cl)c(S(=O)(=O)O)cc2Cl)C(=O)C1N=Nc1ccc(S(=O)(=O)O)cc1", "note": "(stereo not given)", "viability change, negative = cytotoxic": "-4.96% (inactive)"},
      {"compound": "CCCCCCCCCCCCOC(=O)c1ccc(O)cc1", "viability change, negative = cytotoxic": "0.28% (inactive)"},
      {"compound": "Nc1ccc(Oc2cccc(Oc3ccc(N)cc3)c2)cc1", "viability change, negative = cytotoxic": "9.6% (inactive)"},
      {"compound": "O=C(O)CNC(=O)c1ccccc1", "viability change, negative = cytotoxic": "-0.485% [at 42.5 µM] (inactive)"},
      {"compound": "O=c1[nH]c2ccc(Cl)cc2o1", "viability change, negative = cytotoxic": "-10.4% (inactive)"},
      {"compound": "CO[C@@]1(NC(=O)Cc2cccs2)C(=O)N2C(C(=O)O)=C(COC(N)=O)CS[C@@H]21", "viability change, negative = cytotoxic": "-0.205% [at 42.5 µM] (inactive)"},
      {"compound": "O=C(O)c1ccco1", "viability change, negative = cytotoxic": "10.2% (inactive)"},
      {"compound": "CCCCCOC(C)=O", "Potency": "inactive"},
      {"compound": "C[Si](C)(C)O[Si](C)(C)C", "Potency": "inactive"},
      {"compound": "CCCCCCS", "viability change, negative = cytotoxic": "1.04% (inactive)"},
      {"compound": "OC[C@@H](O)[C@H](O)[C@H](O)[C@@H](O)CO", "Potency": "inactive"},
      {"compound": "Cc1ccc(C)c(O)c1C", "Potency": "inactive"},
      {"compound": "O=C(O)CCCCCC(=O)O", "viability change, negative = cytotoxic": "-5.23% (inactive)"},
      {"compound": "C[C@@H](O)[C@H]1C(=O)N2C(C(=O)O)=C(SCCN=CN)C[C@H]12", "viability change, negative = cytotoxic": "4.65% [at 42.5 µM] (inactive)"},
      {"compound": "C/C=C/C=C/CCCCCCCO", "viability change, negative = cytotoxic": "10.6% (inactive)"},
      {"compound": "C=CC(=O)OCC[N+](C)(C)C", "viability change, negative = cytotoxic": "15.8% (inactive)"},
      {"compound": "O=C(C(Cl)Cl)N1CCOC12CCCCC2", "viability change, negative = cytotoxic": "6.86% (inactive)"},
      {"compound": "COc1ccc(OC(F)(F)F)cc1CN[C@H]1CCCN[C@H]1c1ccccc1", "viability change, negative = cytotoxic": "-22.3% (inactive)"},
      {"compound": "CC(CO)(CO)CO", "viability change, negative = cytotoxic": "3.67% (inactive)"},
      {"compound": "c1c[nH]cn1", "Potency": "inactive"},
      {"compound": "O=C(O)c1ccc(-n2nc(-c3ccccc3O)nc2-c2ccccc2O)cc1", "viability change, negative = cytotoxic": "-0.0259% [at 42.5 µM] (inactive)"},
      {"compound": "CCCCCCC1CCC(=O)O1", "note": "(stereo not given)", "viability change, negative = cytotoxic": "4.54% (inactive)"},
      {"compound": "CN1CCCC(CC2c3ccccc3Sc3ccccc32)C1", "note": "(stereo not given)", "viability change, negative = cytotoxic": "-12.5% [at 42.5 µM] (inactive)"},
      {"compound": "c1ccc2cnncc2c1", "viability change, negative = cytotoxic": "1.91% (inactive)"},
      {"compound": "CC1=C(C/C=C(\\C)CCC[C@H](C)CCC[C@H](C)CCCC(C)C)C(=O)c2ccccc2C1=O", "viability change, negative = cytotoxic": "11.5% [at 42.5 µM] (inactive)"},
      {"compound": "CC1(C)NC(=O)NC1=O", "Potency": "inactive"},
      {"compound": "CC(C)(C)[C@@H](O)[C@@H](Cc1ccc(Cl)cc1)n1cncn1", "Potency": "inactive"},
      {"compound": "CCC(=O)OC/C=C/c1ccccc1", "Potency": "inactive"},
      {"compound": "N#Cc1cscn1", "viability change, negative = cytotoxic": "4.31% (inactive)"},
      {"compound": "CS(=O)(=O)c1ccc(-c2cn3ccccc3n2)cc1", "Potency": "26.6 µM (active)"},
      {"compound": "Cn1c(=O)c2c(ncn2C)n(C)c1=O", "Potency": "inactive"},
      {"compound": "CCN(CC)CCOc1ccc2c(c1)C(=O)c1cc(OCCN(CC)CC)ccc1-2", "viability change, negative = cytotoxic": "-6.52% [at 42.5 µM] (inactive)"},
      {"compound": "CCN(CC)c1ccc2c(c1)Oc1cc(N(CC)CC)ccc1C21OC(=O)c2ccccc21", "viability change, negative = cytotoxic": "16.3% [at 42.5 µM] (inactive)"},
      {"compound": "CCOC(=O)C(C#N)=C(c1ccccc1)c1ccccc1", "Potency": "inactive"},
      {"compound": "CCC(CC)C(=O)O", "viability change, negative = cytotoxic": "2.75% (inactive)"},
      {"compound": "Oc1cccc(-c2c3nc(c(-c4cccc(O)c4)c4ccc([nH]4)c(-c4cccc(O)c4)c4nc(c(-c5cccc(O)c5)c5ccc2[nH]5)CC4)C=C3)c1", "viability change, negative = cytotoxic": "10.1% [at 42.5 µM] (inactive)"}
    ]},
    {"assay": "cAMP Responsive Elements (CRE) small molecule agonists, cell-based qHTS assay: qHTS cell viability counter screen (AID 2060914); also: nearly all actives have a fitted effect of over 50% in size; also: potency is read from the fitted curve at half-maximal effect; as to activity change, negative = cytotoxicity: % is scaled to controls: 0 for no effect and ±100 for the full control effect", "settings": "CRE-bla HEK293T viability, CellTiter-Glo luminescence, 5 h; series mostly up to 92.4 µM; activity change, negative = cytotoxicity: at the top concentration", "summary_of_the_method": "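CRE-bla HEK 293T cells, plated 18 h at 37 °C, were exposed to compounds for 3 h at 37 °C/5% CO2. Viability was then measured in the same wells by CellTiter-Glo luminescence after 30 min at room temperature.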", "values": [
      {"compound": "CC(C)(C)C1CCCCC1O", "note": "(stereo not given)", "activity change, negative = cytotoxicity": "-0.857% (inactive)"},
      {"compound": "CC1=C(/C=C/C(C)=C/C=C/C(C)=C/C(=O)O)C(C)(C)CCC1", "Potency": "inactive"},
      {"compound": "CCOC(=O)COC(=O)c1cc(Oc2ccc(C(F)(F)F)cc2Cl)ccc1[N+](=O)[O-]", "activity change, negative = cytotoxicity": "-7.71% (inactive)"},
      {"compound": "Cc1ccc(S(=O)(=O)O)cc1C", "Potency": "inactive"},
      {"compound": "CC1=NN(c2cc(Cl)c(S(=O)(=O)O)cc2Cl)C(=O)C1N=Nc1ccc(S(=O)(=O)O)cc1", "note": "(stereo not given)", "Potency": "2.43 µM (active)"},
      {"compound": "CCCCCCCCCCCCOC(=O)c1ccc(O)cc1", "activity change, negative = cytotoxicity": "-4.75% (inactive)"},
      {"compound": "Nc1ccc(Oc2cccc(Oc3ccc(N)cc3)c2)cc1", "activity change, negative = cytotoxicity": "-0.399% (inactive)"},
      {"compound": "O=C(O)CNC(=O)c1ccccc1", "activity change, negative = cytotoxicity": "13.7% [at 42.5 µM] (inactive)"},
      {"compound": "O=c1[nH]c2ccc(Cl)cc2o1", "activity change, negative = cytotoxicity": "7.16% (inactive)"},
      {"compound": "CO[C@@]1(NC(=O)Cc2cccs2)C(=O)N2C(C(=O)O)=C(COC(N)=O)CS[C@@H]21", "activity change, negative = cytotoxicity": "-6.27% [at 42.5 µM] (inactive)"},
      {"compound": "O=C(O)c1ccco1", "activity change, negative = cytotoxicity": "5.65% (inactive)"},
      {"compound": "CCCCCOC(C)=O", "activity change, negative = cytotoxicity": "-11.3% (inactive)"},
      {"compound": "C[Si](C)(C)O[Si](C)(C)C", "Potency": "inactive"},
      {"compound": "CCCCCCS", "activity change, negative = cytotoxicity": "-10% (inactive)"},
      {"compound": "OC[C@@H](O)[C@H](O)[C@H](O)[C@@H](O)CO", "Potency": "inactive"},
      {"compound": "Cc1ccc(C)c(O)c1C", "Potency": "inactive"},
      {"compound": "O=C(O)CCCCCC(=O)O", "activity change, negative = cytotoxicity": "-2.61% (inactive)"},
      {"compound": "C[C@@H](O)[C@H]1C(=O)N2C(C(=O)O)=C(SCCN=CN)C[C@H]12", "activity change, negative = cytotoxicity": "1.75% [at 42.5 µM] (inactive)"},
      {"compound": "C/C=C/C=C/CCCCCCCO", "activity change, negative = cytotoxicity": "5.93% (inactive)"},
      {"compound": "C=CC(=O)OCC[N+](C)(C)C", "activity change, negative = cytotoxicity": "1.58% (inactive)"},
      {"compound": "O=C(C(Cl)Cl)N1CCOC12CCCCC2", "activity change, negative = cytotoxicity": "0.182% (inactive)"},
      {"compound": "COc1ccc(OC(F)(F)F)cc1CN[C@H]1CCCN[C@H]1c1ccccc1", "activity change, negative = cytotoxicity": "7.25% (inactive)"},
      {"compound": "CC(CO)(CO)CO", "activity change, negative = cytotoxicity": "-2.14% (inactive)"},
      {"compound": "c1c[nH]cn1", "Potency": "inactive"},
      {"compound": "O=C(O)c1ccc(-n2nc(-c3ccccc3O)nc2-c2ccccc2O)cc1", "activity change, negative = cytotoxicity": "8.46% [at 42.5 µM] (inactive)"},
      {"compound": "CCCCCCC1CCC(=O)O1", "note": "(stereo not given)", "activity change, negative = cytotoxicity": "-7.94% (inactive)"},
      {"compound": "CN1CCCC(CC2c3ccccc3Sc3ccccc32)C1", "note": "(stereo not given)", "activity change, negative = cytotoxicity": "-3.66% [at 42.5 µM] (inactive)"},
      {"compound": "c1ccc2cnncc2c1", "activity change, negative = cytotoxicity": "-0.951% (inactive)"},
      {"compound": "CC1=C(C/C=C(\\C)CCC[C@H](C)CCC[C@H](C)CCCC(C)C)C(=O)c2ccccc2C1=O", "activity change, negative = cytotoxicity": "0.29% [at 42.5 µM] (inactive)"},
      {"compound": "CC1(C)NC(=O)NC1=O", "Potency": "inactive"},
      {"compound": "CC(C)(C)[C@@H](O)[C@@H](Cc1ccc(Cl)cc1)n1cncn1", "activity change, negative = cytotoxicity": "-4.75% (inactive)"},
      {"compound": "CCC(=O)OC/C=C/c1ccccc1", "Potency": "inactive"},
      {"compound": "N#Cc1cscn1", "activity change, negative = cytotoxicity": "-3.18% (inactive)"},
      {"compound": "CS(=O)(=O)c1ccc(-c2cn3ccccc3n2)cc1", "activity change, negative = cytotoxicity": "-29.5% [at 42.5 µM] (inactive)"},
      {"compound": "Cn1c(=O)c2c(ncn2C)n(C)c1=O", "Potency": "inactive"},
      {"compound": "CCN(CC)CCOc1ccc2c(c1)C(=O)c1cc(OCCN(CC)CC)ccc1-2", "activity change, negative = cytotoxicity": "-5.34% [at 42.5 µM] (inactive)"},
      {"compound": "CCN(CC)c1ccc2c(c1)Oc1cc(N(CC)CC)ccc1C21OC(=O)c2ccccc21", "activity change, negative = cytotoxicity": "3.45% [at 42.5 µM] (inactive)"},
      {"compound": "CCOC(=O)C(C#N)=C(c1ccccc1)c1ccccc1", "Potency": "inactive"},
      {"compound": "CCC(CC)C(=O)O", "activity change, negative = cytotoxicity": "6.12% (inactive)"},
      {"compound": "Oc1cccc(-c2c3nc(c(-c4cccc(O)c4)c4ccc([nH]4)c(-c4cccc(O)c4)c4nc(c(-c5cccc(O)c5)c5ccc2[nH]5)CC4)C=C3)c1", "activity change, negative = cytotoxicity": "0.308% [at 42.5 µM] (inactive)"}
    ]}
  ]
}
